In PubChem BioAssay (EPA / NIEHS):
Results filed as inconclusive are left out. The source holds several records for some structures; these can differ, active in one and inactive in another. Activity calls are given as the source filed them. How the source made its calls, unless noted: active means hit-call score of the fitted dose curve at least 0.9, where 1 is the maximum; inconclusive means response in the unintended direction; inactive means score below 0.9.

How the values were obtained:
[1] = ATG_AP_1_CIS: Attagene CIS-FACTORIAL HepG2 Assay for human Activator Protein 1 (AP-1) (AID 2282931; active means hit-call score of the fitted dose curve at least 0.9, where 1 is the maximum; inactive means score below 0.9); settings: HepG2 Attagene cis-factorial AP-1 reporter mRNA; actives raise or lower the signal
Procedure, shortened: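 Fluorescence of labelled PCR fragments separated by capillary electrophoresis gives reporter mRNA levels. HepG2 with transfected cis-regulated reporter units, 24 h exposure; DMSO serves as baseline for bidirectional curve fits.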

[2] = ATG_GLI_CIS: Attagene CIS-FACTORIAL HepG2 Assay for human Zinc Finger Protein GLI1 (AID 2282945; active means hit-call score of the fitted dose curve at least 0.9, where 1 is the maximum; inactive means score below 0.9); settings: HepG2, Attagene cis-factorial reporter mRNA, GLI element; actives raise or lower the signal
Procedure, shortened: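 HepG2 cells transiently transfected with cis-promoter multiplexed reporter units report endogenous transcription factor activity. After 24 h chemical exposure, reporter mRNA was quantified by RT-PCR, 6-FAM labelling, HpaI digestion and capillary electrophoresis, with bidirectional fitting against DMSO.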

[3] = ATG_PBREM_CIS: Attagene CIS-FACTORIAL HepG2 Assay for human Phenobarbital-responsive Enhancer Module (PBREM) (AID 2282955; active means hit-call score of the fitted dose curve at least 0.9, where 1 is the maximum; inactive means score below 0.9); settings: HepG2 PBREM cis-reporter, Attagene multiplexed transcription; actives raise or lower the signal
Procedure, shortened: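 HepG2, transient MRTU transfection, 24 h dosing; RNA → oligo(dT) RT → PCR → 6-FAM extension → HpaI → CE. Bidirectional fit vs DMSO.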

[4] = target: Paired box protein Pax-6 (Homo sapiens) (UniProt P26367); assay: ATG_Pax6_CIS: Attagene CIS-FACTORIAL HepG2 Assay for human Paired Box 6 (PAX6) (AID 2282956; active means hit-call score of the fitted dose curve at least 0.9, where 1 is the maximum; inactive means score below 0.9); settings: HepG2 CIS-FACTORIAL PAX6 reporter transcription, RNA readout; actives raise or lower the signal
Procedure, shortened: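 Multiplexed cis-reporter HepG2 system; 24 h treatment; reporter mRNA read by RT-PCR/CE fluorescence; bidirectional fit vs DMSO.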

[5] = ATG_TCF_b_cat_CIS: Attagene CIS-FACTORIAL HepG2 Assay for human T-Cell-Factor with beta-catenin (TCF/b-cat) (AID 2282965; active means hit-call score of the fitted dose curve at least 0.9, where 1 is the maximum; inactive means score below 0.9); settings: HepG2 TCF/beta-catenin cis-reporter transcription, actives raise or lower the signal
Procedure, shortened: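 In this cis-format system, transfected HepG2 cells report endogenous transcription factor activity. Readout after 24 h exposure is reporter transcript abundance from RT-PCR and capillary electrophoresis, analysed for gain or loss of signal versus DMSO.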

[6] = ATG_TGFb_CIS: Attagene CIS-FACTORIAL HepG2 Assay for human Transforming Growth Factor (TGF) (AID 2282967; active means hit-call score of the fitted dose curve at least 0.9, where 1 is the maximum; inactive means score below 0.9); settings: HepG2 Attagene CIS TGFb reporter, mRNA transcription; actives raise or lower the signal
Procedure, shortened: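 Cells were dosed for 24 hours, after which total RNA was reverse-transcribed and reporter sequences amplified, labeled and sized by capillary electrophoresis. Activity was fitted in both directions against DMSO.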

[7] = ATG_M_06_TRANS: Attagene TRANS-FACTORIAL HepG2 Assay for M06 Transcription Factor (Internal Marker) (AID 2282983); settings: HepG2 Attagene TRANS M06 internal marker reporter;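 further: reporter transcript level by RT-PCR then capillary electrophoresis fluorescence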
Procedure, shortened: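 Cells: HepG2, transient multi-reporter transfection. Exposure: 24 h. Detection: RT-PCR, 6-FAM labelling, HpaI digestion (2 h, 37 °C), capillary electrophoresis. Baseline: DMSO.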

[8] = ATG_M_32_TRANS: Attagene TRANS-FACTORIAL HepG2 Assay for M32 Transcription Factor (Internal Marker) (AID 2282984); settings: HepG2 Attagene TRANS M32 internal marker reporter;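 further: transcript level of a background control reporter unit measured by RT-PCR and capillary electrophoresis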
Procedure, shortened: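 Human hepatoma HepG2, transient MRTU transfection, 24 h treatment. RNA → RT-PCR → fluorescent primer extension → HpaI digest (2 h, 37 C) → CE. Positive-direction fit vs DMSO.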

[9] = target: Transcriptional activator Myb (Homo sapiens) (UniProt P10242); assay: ATG_Myb_CIS: Attagene CIS-FACTORIAL HepG2 Assay for human Myeloblastosis (Myb) Proto-Oncogene Transcription Factor (AID 2282986; active means hit-call score of the fitted dose curve at least 0.9, where 1 is the maximum; inactive means score below 0.9); settings: HepG2 Attagene CIS-FACTORIAL Myb reporter transcription; actives raise or lower the signal
Procedure, shortened: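 Endogenous transcription factor activity at a Myb-responsive cis element is reported in human liver HepG2 cells after 24 h chemical treatment. Reporter mRNA is detected by RT-PCR and capillary electrophoresis fluorescence, with DMSO as baseline.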

[10] = target: Peroxisome proliferator-activated receptor gamma (Homo sapiens) (UniProt P37231); assay: ATG_PPARg_TRANS: Attagene TRANS-FACTORIAL HepG2 Assay for human Peroxisome Proliferator-activated Receptor-gamma (PPARg) (AID 2283007)
Procedure, shortened: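 Human hepatoma HepG2, transient MRTU transfection, 24 h treatment. mRNA reporter signal by RT-PCR plus capillary electrophoresis, fluorescence detection; fitted for increase over DMSO negative control.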

[11] = target: Nuclear receptor subfamily 1 group I member 2 (Homo sapiens) (UniProt O75469); assay: ATG_PXR_TRANS: Attagene TRANS-FACTORIAL HepG2 Assay for human Pregnane X Receptor (PXR) (AID 2283008)
Procedure, shortened: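 Measures mRNA induction of a GAL4-UAS-driven reporter in human HepG2 cells transiently expressing PXR fused to Gal4, following 24 h treatment. DMSO served as negative control and baseline.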

[12] = target: Retinoic acid receptor RXR-alpha (Homo sapiens) (UniProt P19793); assay: ATG_RXRa_TRANS: Attagene TRANS-FACTORIAL HepG2 Assay for human Retinoid X Receptor alpha (RXRa) (AID 2283012)
Procedure, shortened: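 HepG2 cells transiently transfected with GAL4-UAS reporter units and chimeric RXRa-Gal4 protein, treated 24 h. Reporter mRNA measured by RT-PCR, fluorescent labelling, HpaI digestion and capillary electrophoresis. Induction fitted against DMSO.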

[13] = target: human Thyroid Receptor alpha (THRa1), THRA (gene 7067) (UniProt P10827); assay: ATG_THRa1_TRANS: Attagene TRANS-FACTORIAL HepG2 Assay for human Thyroid Receptor alpha (THRa1) (AID 2283014)
Procedure, shortened: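 Transcripts from GAL4-UAS-driven reporters, measured after 24 h compound exposure by RT-PCR plus capillary electrophoresis of 6-FAM-labeled fragments, were fitted for gain of signal relative to DMSO. Cells: transiently transfected HepG2 expressing NR-Gal4 chimeras.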

[14] = target: Cellular tumor antigen p53 (Homo sapiens) (UniProt P04637); assay: TOX21_p53_BLA_p2_ratio: Tox21 HCT-116 p53 Agonism Beta-lactamase Assay, Ratio, Phase 2 (AID 2283592)
Procedure, shortened: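 Gain-of-signal p53 agonism was scored from the beta-lactamase FRET ratio (460/530 nm, 405 nm excitation) in HCT116 cells treated 16 h at 37C, 5% CO2, with DMSO serving as negative control and baseline.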

[15] = target: Cellular tumor antigen p53 (Homo sapiens) (UniProt P04637); assay: TOX21_p53_BLA_p5_ratio: Tox21 HCT-116 p53 Agonism Beta-lactamase Assay, Ratio, Phase 5 (AID 2283599)
Procedure, shortened: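 HCT-116 cells carrying a p53-inducible beta-lactamase reporter were seeded at 4000 cells/well and dosed after 5 h with compound in DMSO (217-fold dilution). After 16 h at 37C, CCF4-AM substrate was added for 2 h, and the 460/530 nm emission ratio was scored as gain-of-signal versus DMSO.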

[16] = target: Cellular tumor antigen p53 (Homo sapiens) (UniProt P04637); assay: TOX21_p53_BLA_p4_ratio: Tox21 HCT-116 p53 Agonism Beta-lactamase Assay, Ratio, Phase 4 (AID 2283601)
Procedure, shortened: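 HCT116 cells carrying an inducible beta-lactamase reporter were plated at 4000 cells/well, rested 5 h, then exposed to compounds in DMSO (217-fold dilution) for 16 h at 37C. CCF4-AM substrate was loaded 2 h at room temperature; 460/530 nm emission ratio scored gain-of-signal versus DMSO.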

[17] = ACEA_ER_AUC_viability: ACEA Biosciences xCELLigence Real-Time Cell Analysis on Estrogen Receptor Agonism for Viability (AID 2283782);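 further: continuous compound exposure with impedance area under curve over 80 h; hit means loss of impedance signal meaning reduced cell growth or viability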
Procedure, shortened: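 T-47D human breast cells in phenol red-free RPMI1640 with 10% charcoal-stripped FBS were dosed with an 8-point 1:4 dilution series from 100 uM top final concentration, in duplicate. Impedance-based growth was followed for 80 h; AUC analysed versus DMSO.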

[18] = target: Hypoxia-inducible factor 1-alpha (Homo sapiens) (UniProt Q16665); assay: ATG_HIF1a_CIS: Attagene CIS-FACTORIAL HepG2 Assay for human Hypoxia Inducible Factor 1 (HIF1A) (AID 2282951; active means hit-call score of the fitted dose curve at least 0.9, where 1 is the maximum; inactive means score below 0.9); settings: HepG2 Attagene cis-factorial HIF1a reporter transcription; actives raise or lower the signal
Procedure, shortened: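 HepG2, transient cis-reporter library, 24 h dosing. RNA → RT (oligo dT) → PCR → 6-FAM primer extension → HpaI → CE. Bidirectional curve fit vs DMSO.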

[19] = ATG_XTT_Cytotoxicity: Cytotoxicity Assessment in the Attagene TRANS-FACTORIAL HepG2 Assay (AID 2283584);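 on AC50: cells exposed to compound for 24 h before reading; active means loss of viability signal versus DMSO baseline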
Procedure, shortened: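 Viability endpoint from XTT after 24 h chemical exposure of reporter-transfected human HepG2 liver cells; signal loss fitted relative to DMSO negative control.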

[20] = ATG_BRE_CIS: Attagene CIS-FACTORIAL HepG2 Assay for human Bone Morphogenetic Protein (BMP) Response Element (BRE) (AID 2282933; active means hit-call score of the fitted dose curve at least 0.9, where 1 is the maximum; inactive means score below 0.9); settings: HepG2 BMP response element reporter, Attagene transcription factor profiling; actives raise or lower the signal
Procedure, shortened: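 Endogenous transcription factor activity at a BMP response element was monitored in transfected HepG2 cells 24 h after dosing. Fluorescent RT-PCR products were resolved by capillary electrophoresis, and activity was fitted in both directions versus DMSO.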

Measured: AC50

Chain of Paired box protein Pax-6 (Homo sapiens) (P26367 whole entry, looked up): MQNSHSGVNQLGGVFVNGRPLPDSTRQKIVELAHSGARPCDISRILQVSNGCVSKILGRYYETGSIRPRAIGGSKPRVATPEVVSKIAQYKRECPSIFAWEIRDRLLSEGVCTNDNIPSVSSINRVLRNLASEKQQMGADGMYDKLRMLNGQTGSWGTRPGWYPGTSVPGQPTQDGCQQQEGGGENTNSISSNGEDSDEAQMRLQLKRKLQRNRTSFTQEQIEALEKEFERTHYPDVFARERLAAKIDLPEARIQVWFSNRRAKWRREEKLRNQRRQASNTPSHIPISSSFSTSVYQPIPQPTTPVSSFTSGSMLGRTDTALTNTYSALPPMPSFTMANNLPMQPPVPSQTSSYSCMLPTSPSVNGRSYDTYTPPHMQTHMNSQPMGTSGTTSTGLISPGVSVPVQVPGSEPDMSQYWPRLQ
Chain of Retinoic acid receptor RXR-alpha (Homo sapiens) (P19793 whole entry, looked up, the tested form may be a part): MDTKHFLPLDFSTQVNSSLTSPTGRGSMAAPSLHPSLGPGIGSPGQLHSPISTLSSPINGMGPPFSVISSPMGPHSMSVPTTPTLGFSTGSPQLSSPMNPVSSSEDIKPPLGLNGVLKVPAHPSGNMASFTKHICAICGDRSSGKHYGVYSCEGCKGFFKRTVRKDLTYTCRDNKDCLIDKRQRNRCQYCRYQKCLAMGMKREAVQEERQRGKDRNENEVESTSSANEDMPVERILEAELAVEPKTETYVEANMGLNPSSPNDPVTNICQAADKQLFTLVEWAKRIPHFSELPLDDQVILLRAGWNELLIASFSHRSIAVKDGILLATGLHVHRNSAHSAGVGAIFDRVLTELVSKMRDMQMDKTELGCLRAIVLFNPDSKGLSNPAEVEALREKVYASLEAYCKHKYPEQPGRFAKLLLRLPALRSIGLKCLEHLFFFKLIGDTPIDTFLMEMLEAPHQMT
Chain of Nuclear receptor subfamily 1 group I member 2 (Homo sapiens) (O75469 whole entry, looked up, the tested form may be a part): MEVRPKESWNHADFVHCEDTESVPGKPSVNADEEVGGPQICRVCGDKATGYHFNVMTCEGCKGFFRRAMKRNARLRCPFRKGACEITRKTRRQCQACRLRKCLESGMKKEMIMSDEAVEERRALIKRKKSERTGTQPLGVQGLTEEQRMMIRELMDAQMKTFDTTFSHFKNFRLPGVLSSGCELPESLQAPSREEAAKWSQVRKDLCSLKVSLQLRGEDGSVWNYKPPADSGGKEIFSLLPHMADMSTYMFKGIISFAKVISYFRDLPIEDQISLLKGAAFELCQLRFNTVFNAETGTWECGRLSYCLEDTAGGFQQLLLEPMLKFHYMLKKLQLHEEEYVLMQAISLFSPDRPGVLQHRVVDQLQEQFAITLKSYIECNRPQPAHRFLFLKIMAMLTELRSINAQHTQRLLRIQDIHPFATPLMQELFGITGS
Chain of Peroxisome proliferator-activated receptor gamma (Homo sapiens) (P37231 whole entry, looked up): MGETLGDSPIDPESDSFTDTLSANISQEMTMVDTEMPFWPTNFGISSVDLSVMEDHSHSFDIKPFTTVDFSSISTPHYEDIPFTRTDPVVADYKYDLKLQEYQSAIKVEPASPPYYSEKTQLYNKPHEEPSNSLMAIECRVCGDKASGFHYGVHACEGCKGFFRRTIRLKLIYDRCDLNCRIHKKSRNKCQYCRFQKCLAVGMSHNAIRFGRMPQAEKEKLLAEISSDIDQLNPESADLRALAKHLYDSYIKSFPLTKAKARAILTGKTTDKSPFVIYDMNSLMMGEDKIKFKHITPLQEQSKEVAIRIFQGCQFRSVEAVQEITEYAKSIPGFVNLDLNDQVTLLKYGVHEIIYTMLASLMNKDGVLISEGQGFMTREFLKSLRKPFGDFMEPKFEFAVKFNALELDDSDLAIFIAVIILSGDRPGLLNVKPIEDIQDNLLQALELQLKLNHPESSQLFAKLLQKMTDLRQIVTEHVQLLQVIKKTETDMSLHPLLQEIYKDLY
Chain of Transcriptional activator Myb (Homo sapiens) (P10242 whole entry, looked up): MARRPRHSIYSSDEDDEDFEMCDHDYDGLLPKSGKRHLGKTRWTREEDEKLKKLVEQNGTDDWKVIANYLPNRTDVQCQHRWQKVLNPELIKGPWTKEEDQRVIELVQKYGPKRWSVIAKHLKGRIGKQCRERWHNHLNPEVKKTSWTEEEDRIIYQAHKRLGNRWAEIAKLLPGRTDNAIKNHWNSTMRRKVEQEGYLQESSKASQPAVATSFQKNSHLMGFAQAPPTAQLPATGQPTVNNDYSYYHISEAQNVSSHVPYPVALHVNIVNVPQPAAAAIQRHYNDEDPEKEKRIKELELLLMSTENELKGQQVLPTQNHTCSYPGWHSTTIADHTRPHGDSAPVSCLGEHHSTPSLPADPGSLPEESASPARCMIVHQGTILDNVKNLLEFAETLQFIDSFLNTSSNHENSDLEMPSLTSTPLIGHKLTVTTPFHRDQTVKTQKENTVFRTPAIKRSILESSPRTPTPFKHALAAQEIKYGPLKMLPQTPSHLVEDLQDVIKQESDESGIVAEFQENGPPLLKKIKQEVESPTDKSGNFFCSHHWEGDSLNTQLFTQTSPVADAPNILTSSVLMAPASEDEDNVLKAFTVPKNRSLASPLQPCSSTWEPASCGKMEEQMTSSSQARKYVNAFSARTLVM
Chain of Hypoxia-inducible factor 1-alpha (Homo sapiens) (Q16665 whole entry, looked up): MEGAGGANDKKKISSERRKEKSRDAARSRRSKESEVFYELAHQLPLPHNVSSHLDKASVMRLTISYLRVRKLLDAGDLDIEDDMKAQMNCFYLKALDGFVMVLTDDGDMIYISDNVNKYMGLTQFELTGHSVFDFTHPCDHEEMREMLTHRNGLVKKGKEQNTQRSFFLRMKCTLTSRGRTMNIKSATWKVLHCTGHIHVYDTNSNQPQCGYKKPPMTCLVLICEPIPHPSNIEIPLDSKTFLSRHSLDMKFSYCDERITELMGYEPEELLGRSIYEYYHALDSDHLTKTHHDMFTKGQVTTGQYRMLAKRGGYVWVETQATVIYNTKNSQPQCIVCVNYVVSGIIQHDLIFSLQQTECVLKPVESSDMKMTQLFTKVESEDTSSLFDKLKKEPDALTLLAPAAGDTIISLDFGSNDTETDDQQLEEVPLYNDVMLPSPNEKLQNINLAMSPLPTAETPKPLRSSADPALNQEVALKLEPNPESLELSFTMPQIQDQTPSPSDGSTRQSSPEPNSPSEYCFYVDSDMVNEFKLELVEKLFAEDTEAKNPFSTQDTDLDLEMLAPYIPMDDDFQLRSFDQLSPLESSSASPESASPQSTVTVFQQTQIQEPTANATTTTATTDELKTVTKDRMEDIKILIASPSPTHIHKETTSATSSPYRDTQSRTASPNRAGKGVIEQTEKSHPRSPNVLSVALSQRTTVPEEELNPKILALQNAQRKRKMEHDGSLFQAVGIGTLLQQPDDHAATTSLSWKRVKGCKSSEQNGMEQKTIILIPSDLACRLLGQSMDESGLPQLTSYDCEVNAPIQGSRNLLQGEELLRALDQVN
Chain of Cellular tumor antigen p53 (Homo sapiens) (P04637 whole entry, looked up): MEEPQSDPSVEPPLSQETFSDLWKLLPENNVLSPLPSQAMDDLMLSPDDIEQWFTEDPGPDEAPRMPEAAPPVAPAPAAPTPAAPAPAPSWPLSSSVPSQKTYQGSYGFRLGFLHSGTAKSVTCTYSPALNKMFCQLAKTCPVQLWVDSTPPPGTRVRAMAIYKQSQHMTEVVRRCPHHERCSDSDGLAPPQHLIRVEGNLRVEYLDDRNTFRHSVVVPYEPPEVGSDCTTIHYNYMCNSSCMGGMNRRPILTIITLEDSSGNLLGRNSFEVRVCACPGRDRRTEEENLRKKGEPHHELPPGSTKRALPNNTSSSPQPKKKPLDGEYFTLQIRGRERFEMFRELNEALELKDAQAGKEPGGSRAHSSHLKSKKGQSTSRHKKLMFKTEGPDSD
Chain of human Thyroid Receptor alpha (THRa1), THRA (gene 7067) (P10827 whole entry, looked up, the tested form may be a part): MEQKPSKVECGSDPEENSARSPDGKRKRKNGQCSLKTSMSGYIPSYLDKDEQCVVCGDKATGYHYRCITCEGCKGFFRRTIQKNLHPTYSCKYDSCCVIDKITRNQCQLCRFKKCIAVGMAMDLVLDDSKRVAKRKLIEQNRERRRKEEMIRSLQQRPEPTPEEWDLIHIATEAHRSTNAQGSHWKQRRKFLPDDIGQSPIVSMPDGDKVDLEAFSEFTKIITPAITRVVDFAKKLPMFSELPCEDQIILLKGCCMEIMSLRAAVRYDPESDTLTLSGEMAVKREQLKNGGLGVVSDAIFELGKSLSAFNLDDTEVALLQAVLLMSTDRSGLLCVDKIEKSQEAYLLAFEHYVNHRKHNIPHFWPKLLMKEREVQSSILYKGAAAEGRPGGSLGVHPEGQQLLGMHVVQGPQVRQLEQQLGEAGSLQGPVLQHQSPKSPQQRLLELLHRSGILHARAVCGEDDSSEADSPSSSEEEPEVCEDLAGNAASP

c1ccc(Nc2ccc3ccccc3c2)cc1
inactive: [2] | [3] | [4] | [5] | [6] | [7] | [8] | [9] | [12] | [13] | [14] | [15] | [16]
active: [1] 115 µM | [10] 18 µM | [11] 7.59 µM | [14] 74.9 µM | [16] 73.5 µM | [17] 87.1 µM

N#CCCCl
inactive: [2] | [18] | [3] | [5] | [6] | [7] | [9] | [11] | [12] | [19] | [15]

O=[N+]([O-])C=Cc1ccccc1
active: [2] 31.2 µM | [4] 21.1 µM | [5] 18.9 µM | [9] 22.9 µM | [10] 8.83 µM | [11] 8.62 µM | [19] 75.7 µM | [14] 8.76 µM
not listed: [1] | [15] | [20]
inactive: all other assays above

O=C(O)c1cc[c]([Hg][Cl])cc1
active: [10] 44.6 µM
not listed: [1] | [4] | [6] | [8] | [11] | [17] | [20]
inactive: all other assays above

C[N+](C)(C)CC(=O)O
active: [17] 25.6 µM
inactive: [2] | [5] | [6] | [8] | [9] | [12] | [19]

C[N+](C)=CCl
inactive: [20] | [18] | [4] | [5] | [6] | [7] | [10] | [12] | [13]

CCOC(=O)COc1ccc(Cl)cc1Cl
not listed: [6] | [10] | [12] | [13] | [17]
inactive: all other assays above

CC(C)c1ccc(O)cc1
active: [5] 131 µM
not listed: [2] | [8] | [13] | [14] | [17] | [19]
inactive: all other assays above

COC(=O)COc1ccc(Cl)cc1Cl
not listed: [3] | [7] | [10] | [15] | [17] | [19]
inactive: all other assays above

COCC(=O)N(c1c(C)cccc1C)N1CCOC1=O
inactive: [1] | [18] | [3] | [6] | [8] | [9] | [12] | [14] | [15]
active: [11] 27.4 µM

Nc1ccc(-c2ccc(N)c(N)c2)cc1N
inactive: [18] | [4] | [5] | [7] | [8] | [9] | [10] | [12] | [19] | [17]

O=C(O)CCl
inactive: [1] | [20] | [8] | [9] | [10] | [12] | [13] | [19] | [17]

Nc1ccccc1
not listed: [3] | [6] | [9] | [10] | [11] | [19]
inactive: all other assays above

NNc1ccccc1
active: [10] 29.2 µM | [11] 36.6 µM
not listed: [2] | [4] | [14] | [15] | [16]
inactive: all other assays above

N#CC(c1ccccc1)c1ccccc1
active: [10] 83.2 µM | [11] 4.59 µM
not listed: [2] | [8] | [9] | [17] | [19]
inactive: all other assays above

CN(C)CCC#N
not listed: [3] | [5]
inactive: all other assays above

CCCCOP(=O)(O)OCCCC
active: [17] 20.3 µM
not listed: [3] | [12] | [14] | [15] | [16] | [18] | [19]
inactive: all other assays above

c1ccc2c(c1)CCCC2
not listed: [1] | [5] | [7] | [10] | [11] | [13] | [20]
inactive: all other assays above
